Assay results from PubChem BioAssay (EPA / NIEHS).
Activity calls are given as the source filed them. The calls were made as follows: active = hit-call score of the fitted dose curve at least 0.9, where 1 is the maximum; inactive = score below 0.9.

assay: ATG_AP_2_CIS: Attagene CIS-FACTORIAL HepG2 Assay for human Activator Protein 2 (AP-2) (AID 2282932); settings: HepG2 AP-2 cis-reporter, Attagene transcription factor profiling; actives raise or lower the signal
Procedure: ATG_CIS is a cell-based, multiplexed-readout assay that uses HepG2, a human liver cell line, with measurements taken at 24 hours after chemical dosing in a 24-well plate.ATG_AP_2_CIS is one of 52 assay component(s) measured or calculated from the ATG_CIS assay. It is designed to make measurements of mRNA induction, a form of inducible reporter, as detected with fluorescence intensity signals by Reverse transcription polymerase chain reaction (RT-PCR) and Capillary electrophoresis technology.Data from the assay component ATG_AP_2_CIS was analyzed into 1 assay endpoint. This assay endpoint, ATG_AP_2_CIS, was analyzed with bidirectional fitting relative to DMSO as the negative control and baseline of activity. Using a type of inducible reporter, measures of mRNA for gain or loss-of-signal activity can be used to understand the reporter gene at the transcription factor-level as they relate to the gene TFAP2A and TFAP2B and TFAP2D. Furthermore, this assay endpoint can be referred to as a primary readout, because this assay has produced multiple assay endpoints where this one serves a reporter gene function. To generalize the intended target to other relatable targets, this assay endpoint is annotated to the dna binding intended target family, where the subfamily is basic helix-turn-helix leucine zipper.
Human liver HepG2 cells are transiently transfected with multiple reporter transcription units (MRTUs) in 6-well plates using FuGene 6 reagent (Roche; 3 ml FuGene/1 mg DNA). The MRTU constructs are regulated by a cis-regulating element (promoter). […] A major difference between the CIS and TRANS system is that in CIS activities of endogenous TFs are measured, whereas the TRANS assay evaluates changes in activities of exogenous, chimeric NR-Gal4 proteins. […] At the end of 24 hour incubation, total RNA was isolated using TriZol reagent (Invitrogen). The isolated RNA is then reverse-transcribed using oligo(dT) primer and Mo-MLV reverse transcriptase (Invitrogen) with DNAse I (Ambion) treatment for 30 min. The one-tenth of the produced cDNA was amplified by PCR using Taq DNA polymerase (Invitrogen) and two reporter sequence-specific primers. The PCR products were fluorescently labeled by primer extension with 6-arboxyfluorescein (6-FAM) 5'-labeled reporter sequence-specific primer (2 min at 95 C, 20 s at 68 C and 10 min at 72 C) and these products were digested with 5U of HpaI (New England Biolabs) for 2h at 37 C. The fragments were purified using Qiaquick PCR columns (Qiagen), analyzed on an ABI 3130xL genetic analyzer (Applied Biosystems) with peak positions identified by using a set of X-rhodamine (ROX)-labeled MapMarker1000 molecular weight standards (BioVentures). The raw capillary electrophoresis data was processed using Attagraph software (Attagene).

outcome, inactive:
O=C1CCCCCCCCCCC(=O)OCCO1, C=CC(=O)OCCC(=O)O, C=CC(C)(CCC=C(C)C)OC(=O)C(C)C (stereo not given), CCN(CCO)c1cccc(C)c1, CC(C)CCCCCOC(=O)CCS, CCCCCCCCC(=O)OCC, C=CCOCC(O)CCl (stereo not given), [Cl][Bi]([Cl])([c]1ccccc1)([c]1ccccc1)[c]1ccccc1, CCCCCCCOC(=O)CCC, CC(C)=CCC[C@H](C)CCO, CC(C)c1ccc2c(c1)CC[C@H]1[C@](C)(CN)CCC[C@]21C, CC=CC(F)(F)C(F)(F)C(F)(F)F, COC(=O)c1cc(Cl)ccc1[N+](=O)[O-], C=C(C)C(=O)OCC(C)C, C=C[C@](C)(O)CC[C@@H]1[C@@]2(C)CCCC(C)(C)[C@@H]2CC[C@@]1(C)O, CC(C)COC(=O)C=Cc1ccccc1, CC(C)=CC1CC(C)CCO1 (stereo not given), CCc1c(C(=O)O)c(=O)cnn1-c1ccc(Cl)cc1, CCCCCCOc1cc(C)c(O)c(C)c1C, COCc1c(C(C)C)nc(C(C)C)c(/C=C/[C@@H](O)C[C@@H](O)CC(=O)O)c1-c1ccc(F)cc1, C=CC=CC=CCCCCC, CCCCC(CC)COC(=O)c1ccccc1 (stereo not given), CC(C)(C)c1ccc(N)cc1, CN(C)c1ccc(N=Nc2ccccc2C(=O)O)cc1, CC(C)c1ccc(C#N)cc1, CCO[Si](C)(OCC)OCC, Nc1ccc(N=Nc2ccccc2)c(N)n1, CCCCOCCOC(=O)COc1nc(Cl)c(Cl)cc1Cl, COCCOCCOCCOCCOC, CCOC(=O)CC(C(C)=O)C(C)=O, Cc1ccc(C(C)(C)C)cc1, CCc1ccc2c(c1)C(=O)c1ccccc1C2=O, CC1=CC[C@H](C(C)C)C=C1, NNC(=O)c1cccc(C(=O)NN)c1, CC(=O)OCCC1CCCCC1, C=C[Si](OC(C)=O)(OC(C)=O)OC(C)=O, C=CC(=O)NC(C)(C)CS(=O)(=O)O, C=CC(=O)OCCOC1C2CCC1C1CC=CC12 (stereo not given)

AC50, active:
O=C1Nc2ccccc2C1(c1ccc(O)cc1)c1ccc(O)cc1 44.8 µM, c1ccc2c(c1)ccc1ncccc12 178 µM
